Test [1] can be described thus: qHTS assay to identify small molecule antagonists of the progesterone receptor (PR) signaling pathway - cell viability counter screen (AID 1346798). Note: nearly all actives have a fitted effect of over 50% in size. The conditions noted are these: PR-UAS-bla HEK293T viability, CellTiter-Glo luminescence, 16 h; series mostly up to 92.4 µM. The gist of the method:
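PR-UAS-bla HEK293T cells in medium with 2% charcoal-stripped FBS were treated with compounds plus R5020 for 16 hr at 37C. Cell viability was then read by CellTiter-Glo luminescence after 30 min at room temperature in the same wells.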
(In general: qHTS replaces the single test concentration by a dilution series.)

The nature of test [2]: qHTS assay to identify small molecule agonists of the progesterone receptor (PR) signaling pathway - cell viability counter screen (AID 1346799; calls by dose curve; note: nearly all actives have a fitted effect of over 45% in size; note: potency is the fitted concentration of half-maximal effect). The note with it: PR-UAS-bla HEK293T viability, CellTiter-Glo luminescence, 16 h; series mostly up to 92.4 µM. The gist of the method: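 PR-UAS-bla HEK293T cells, 3,000 per well in medium with 2% charcoal-stripped FBS, were preincubated 6 hr at 37C, then exposed to compounds for 16 hr; viability was read as CellTiter-Glo luminescence after 30 min at room temperature.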

Test [3] is described as follows: qHTS assay to identify small molecule antagonists of the TGF-beta/Smad signaling pathway - cell viability counter screen (AID 1346824). Note: nearly all actives have a fitted effect of over 50% in size. The conditions noted are these: SBE-bla HEK293T viability, CellTiter-Glo luminescence; series mostly up to 76.8 µM. The gist of the method: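 Cytotoxicity counter-screen run in the same wells as the beta-lactamase Smad reporter read: CellTiter-Glo luminescence after 30 min at room temperature. HEK 293T SBE-bla cells had 5 hr compound exposure at 37 C with TGF-beta1 (0.25 ng/mL stock).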

Test [4] can be described thus: qHTS assay to identify small molecule agonists of the TGF-beta/Smad signaling pathway - cell viability counter screen (AID 1346829). Note: top concentration of the series differs between compounds; nearly all actives have a fitted effect of over 45% in size. The conditions noted are these: SBE-bla HEK293T viability, CellTiter-Glo luminescence, 5 h; series mostly up to 76.8 µM. The gist of the method:
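Cytotoxicity counter screen: CellTiter-Glo luminescence (30 min, room temperature) measured in the SBE-bla HEK 293T reporter wells after 5 hr compound treatment at 37 C and the 2 hr substrate step.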

A short description of test [5]: qHTS assay to identify small molecule agonists of the TGF-beta/Smad signaling pathway (AID 1346859; active = well fitted activation curve with a large enough effect in the signal ratio in the repeat runs, not every such curve was filed as active; the % refers to the signal ratio). The conditions noted are these: SBE-bla HEK293T, TGF-beta/Smad beta-lactamase reporter, 5 h; series mostly up to 76.8 µM. In outline:
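HEK 293T cells stably carrying a beta-lactamase reporter driven by the Smad binding element were seeded overnight, exposed to DMSO-dissolved compounds for 5 hr at 37 C, 5% CO2, then loaded with FRET substrate for 2 hr at room temperature.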

The target in test [6] is Thyrotropin-releasing hormone receptor (Homo sapiens) (UniProt P34981). Kind of test: qHTS assay to identify small molecule agonists of the thyrotropin-releasing hormone receptor (TRHR) signaling pathway (AID 1346891; calls by dose curve). The conditions noted are these: TRHR-HEK293 calcium fluorescence, agonist mode; series mostly up to 57.6 µM. In outline:
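TRHR-expressing HEK293 cells were plated 18 h at 37 °C/5% CO2, loaded with calcium dye 2 h at 37 °C, then given compound in DMSO; fluorescence was read kinetically for 3 min at 1 s intervals.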

Test [7] is described as follows: Human pregnane X receptor (PXR) small molecule agonists, qHTS cell viability counter screen (AID 1346977). Note: nearly all actives have a fitted effect of over 50% in size. The note with it: PXR-Luc HepG2 viability, CellTiter-Fluor, 24 h; series mostly up to 92.4 µM. The gist of the method:
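PXR-Luc HepG2 cells in medium with 5% charcoal-stripped FBS were pre-incubated 5hr, then exposed to compounds for 24hr at 37C. Viability was read in the same wells by CellTiter-Fluor fluorescence, reagent added after 23hr with a 1hr incubation.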

Test [8] can be described thus: Caspase-3/7 induction in HepG2 cells by small molecules, qHTS assay (AID 1346978). Note: nearly all actives have a fitted effect of over 15% in size. The conditions noted are these: HepG2 caspase-3/7 activation, Caspase-Glo luminescence, 17 h; series mostly up to 92.4 µM. The gist of the method: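 Caspase-3/7 induction was measured by Caspase-Glo 3/7 luminescence (30 min, room temperature) after a 17 hr compound exposure of wild-type HepG2 cells seeded at 2,000 per well and pre-incubated 5 hr.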

The nature of test [9]: Caspase-3/7 induction in CHO-K1 cells by small molecules, qHTS assay (AID 1346980). Note: nearly all actives have a fitted effect of over 15% in size. The conditions noted are these: CHO-K1 caspase-3/7 induction, Caspase-Glo luminescence, 17 h; series mostly up to 92.4 µM. In outline:
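Luminescent Caspase-Glo 3/7 read (30min, room temperature) quantified apoptosis induction. Cells were wild-type CHO-K1, treated with compound for 17hr at 37 C and 5% CO2.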

Test [10] in a line: Caspase-3/7 induction in HepG2 cells by small molecules, qHTS cell viability counter screen (AID 1346981). Note: nearly all actives have a fitted effect of over 30% in size. The note with it: CellTiter-Fluor fluorescence, 17 h; series mostly up to 92.4 µM. The gist of the method:
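Multiplexed with the caspase-3/7 assay: HepG2 cells, 16 hr compound treatment, CellTiter-Fluor viability detection by fluorescence.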

Test [11] can be described thus: Caspase-3/7 induction in CHO-K1 cells by small molecules, qHTS cell viability counter screen (AID 1346979). Note: nearly all actives have a fitted effect of over 35% in size. The note with it: CellTiter-Fluor fluorescence, 17 h; series mostly up to 92.4 µM. In outline: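 Wild-type CHO-K1 cells were seeded at 1,500 per well, rested 5hr at 37 C, then exposed to compounds in DMSO. After 16hr, CellTiter-Fluor reagent was added and fluorescence read 1hr later as the viability measure.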

Test [12] concerns the target Nuclear receptor subfamily 1 group I member 2 (Homo sapiens) (UniProt O75469). In words: Human pregnane X receptor (PXR) small molecule agonists, qHTS assay (AID 1346982). Note: nearly all actives have a fitted effect of over 35% in size. Note: potency is the fitted concentration of half-maximal effect. The note with it: PXR-Luc HepG2, CYP3A4 luciferase reporter, 24 h; series mostly up to 92.4 µM. The gist of the method:
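We seeded PXR-Luc HepG2 cells in assay medium containing 5% charcoal-stripped FBS, added compounds 5 hr later, incubated 24 hr, and read luminescence with ONE-Glo reagent.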

In test [13] the target is Cytochrome P450 2D6 (Homo sapiens) (UniProt P10635). Kind of test: Cytochrome P450 Family 2 Subfamily D Member 6 (CYP2D6) small molecule antagonists: luciferase reporter qHTS assay (AID 1671196). Note: nearly all actives have a fitted effect of over 50% in size. Note: potency is the fitted concentration of half-maximal effect. The conditions noted are these: P450-Glo CYP2D6 enzyme assay, luciferin luminescence, 1 h; series mostly up to 115 µM. In outline:
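Luminescence (RLU), read 20 min after detection reagent, indicated CYP2D6 conversion of proluciferin to luciferin during a 1 h NADPH-dependent reaction at room temperature.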

Test [14] addresses Cytochrome P450 2C19 (Homo sapiens) (UniProt P33261). Kind of test: Cytochrome P450 Family 2 Subfamily C Member 19 (CYP2C19) small molecule antagonists: luciferase reporter qHTS assay (AID 1671197). Note: nearly all actives have a fitted effect of over 65% in size. Note: potency is the fitted concentration of half-maximal effect. The conditions noted are these: P450-Glo CYP2C19 enzyme, luciferin luminescence, 1 h; series mostly up to 115 µM. The gist of the method:
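Luminescent readout of CYP2C19 activity: luciferin product detected 20 min after adding detection reagent. Before that, compound and enzyme-substrate mix preincubated 10 min at room temperature; NADPH-regenerating system started a 1 h, 37C reaction. Ketoconazole as positive control.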

Test [15] has as its target Progesterone receptor (Homo sapiens) (UniProt P06401). Kind of test: qHTS assay to identify small molecule agonists of the progesterone receptor (PR) signaling pathway (AID 1346784; calls by dose curve; note: nearly all actives have a fitted effect of over 30% in size). The note with it: PR-UAS-bla HEK293T, beta-lactamase FRET ratio, 16 h; series mostly up to 92.4 µM. In outline: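 PR-UAS-bla HEK 293T cells carrying a UAS-driven beta-lactamase reporter were seeded in medium with 2% charcoal-stripped FBS, preincubated 6 hr at 37C, then exposed to compounds in DMSO for 16 hr; agonism was read by LiveBLAzer B/G FRET fluorescence.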

The target in test [16] is Thyrotropin-releasing hormone receptor (Homo sapiens) (UniProt P34981). Kind of test: qHTS assay to identify small molecule antagonists of the thyrotropin-releasing hormone receptor (TRHR) signaling pathway (AID 1346877; active = well fitted inhibition curve with a large enough effect in the repeat runs, not every such curve was filed as active). The note with it: TRHR-HEK293, TRH-induced calcium fluorescence, antagonist mode; series mostly up to 51.3 µM. The gist of the method: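 Screening used HEK293 cells engineered with TRHR, with a brief 5 min room-temperature compound exposure preceding addition of TRH to 1 nM. The read-out was kinetic calcium-dye fluorescence, concentration-response from 15 doses in triplicate.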

Test [17] addresses Nuclear receptor subfamily 1 group I member 2 (Rattus norvegicus) (UniProt Q9R1A7). Kind of test: Rat pregnane X receptor (rPXR) activation by small molecules, qHTS assay (AID 1346983). Note: nearly all actives have a fitted effect of over 20% in size. The conditions noted are these: rPXR luciferase reporter cells, One-Glo luminescence, 24 h; active compounds read high. In outline: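 Luminescent readout (One-Glo luciferase, 30 min room temperature) followed 24 hr compound treatment at 37 C of rPXR cells plated 2,000 per well and preincubated 5hr; qHTS format with compounds delivered in DMSO.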

For test [18], the target named is Nuclear receptor subfamily 1 group I member 2 (Homo sapiens) (UniProt O75469). In words: CYP3A4 induction through human pregnane X receptor (PXR) by small molecules, qHTS assay (AID 1346984). Note: nearly all actives have a fitted effect of over 40% in size. The note with it: DPX-2 HepG2 PXR, CYP3A4-luciferin luminescence, 24 h; series mostly up to 46.1 µM. In outline:
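qHTS, concentration-response format: HepG2 DPX-2 line, PXR/CYP3A4-luc. Exposure 24 h, 37C. Substrate Luciferin-IPA 3uM final, 3 h. Detection One-Glo, 30 min RT.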

The target is the same in test [19]. Kind of test: Human pregnane X receptor (PXR) activation by small molecules, qHTS assay (AID 1346985). Note: nearly all actives have a fitted effect of over 40% in size. The conditions noted are these: DPX-2 HepG2 CYP3A4-luciferase, 24 h; series mostly up to 38.3 µM. In outline: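 DPX-2 cells (HepG2 co-transfected with a PXR response element and a CYP3A4-promoter luciferase construct) were seeded at 2,000 per well, rested 5 hr at 37C, then exposed to DMSO-dissolved compounds for 24 hr. Activation was read as luciferase luminescence.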

This is an account of results in PubChem BioAssay (Tox21).

Structures are written as SMILES. Unmarked numbers belong to inactive results. Results filed as inconclusive are left out. Active and inactive are the calls of the source. Unless noted, calls come from the whole dose curve; as a rule, active = well fitted curve in the direction sought with a large enough effect in the repeat runs; inconclusive = weak or mixed curves; inactive = no such curve, though single readings can be large; an effect the other way counts as inactive or inconclusive.
% is set by controls: 0 for no effect and ±100 for the full control effect.

Sequence of Nuclear receptor subfamily 1 group I member 2 (Homo sapiens) (O75469 whole entry, looked up): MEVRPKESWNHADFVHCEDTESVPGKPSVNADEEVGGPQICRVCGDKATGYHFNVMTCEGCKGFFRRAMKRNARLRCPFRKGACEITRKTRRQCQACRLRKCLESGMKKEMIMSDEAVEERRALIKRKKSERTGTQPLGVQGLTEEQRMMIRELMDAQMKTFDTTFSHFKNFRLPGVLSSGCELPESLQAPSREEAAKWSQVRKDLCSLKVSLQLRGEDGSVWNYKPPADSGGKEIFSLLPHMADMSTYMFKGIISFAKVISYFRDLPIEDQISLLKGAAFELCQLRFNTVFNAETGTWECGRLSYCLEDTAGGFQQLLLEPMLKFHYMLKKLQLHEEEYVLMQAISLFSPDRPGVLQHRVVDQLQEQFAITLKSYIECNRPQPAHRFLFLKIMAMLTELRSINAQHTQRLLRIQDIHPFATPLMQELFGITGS
Sequence of Progesterone receptor (Homo sapiens) (P06401 whole entry, looked up): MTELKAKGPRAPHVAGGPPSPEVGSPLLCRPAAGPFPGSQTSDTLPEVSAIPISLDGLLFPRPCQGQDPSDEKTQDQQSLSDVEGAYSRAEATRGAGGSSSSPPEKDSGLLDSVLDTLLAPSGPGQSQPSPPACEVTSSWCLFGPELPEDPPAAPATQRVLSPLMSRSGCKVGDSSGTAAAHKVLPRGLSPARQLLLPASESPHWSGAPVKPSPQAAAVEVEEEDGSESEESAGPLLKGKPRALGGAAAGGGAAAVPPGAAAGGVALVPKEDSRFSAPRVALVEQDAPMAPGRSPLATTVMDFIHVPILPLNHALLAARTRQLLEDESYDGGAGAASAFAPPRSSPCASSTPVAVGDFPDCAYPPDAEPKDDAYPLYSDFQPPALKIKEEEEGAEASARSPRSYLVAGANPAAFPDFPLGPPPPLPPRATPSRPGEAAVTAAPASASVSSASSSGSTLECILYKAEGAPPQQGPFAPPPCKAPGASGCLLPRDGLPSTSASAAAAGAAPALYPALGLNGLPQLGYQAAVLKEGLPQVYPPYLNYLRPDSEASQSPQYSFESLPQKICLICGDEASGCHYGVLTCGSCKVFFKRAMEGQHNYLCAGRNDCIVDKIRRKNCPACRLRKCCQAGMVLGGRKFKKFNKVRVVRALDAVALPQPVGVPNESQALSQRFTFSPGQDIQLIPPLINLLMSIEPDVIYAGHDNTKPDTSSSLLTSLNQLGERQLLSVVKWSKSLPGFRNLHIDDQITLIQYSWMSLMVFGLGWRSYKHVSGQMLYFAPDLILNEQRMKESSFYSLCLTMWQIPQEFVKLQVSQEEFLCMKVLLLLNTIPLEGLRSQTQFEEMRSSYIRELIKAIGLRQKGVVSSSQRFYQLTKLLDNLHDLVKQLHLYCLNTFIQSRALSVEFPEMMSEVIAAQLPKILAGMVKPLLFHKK
Sequence of Cytochrome P450 2D6 (Homo sapiens) (P10635 whole entry, looked up): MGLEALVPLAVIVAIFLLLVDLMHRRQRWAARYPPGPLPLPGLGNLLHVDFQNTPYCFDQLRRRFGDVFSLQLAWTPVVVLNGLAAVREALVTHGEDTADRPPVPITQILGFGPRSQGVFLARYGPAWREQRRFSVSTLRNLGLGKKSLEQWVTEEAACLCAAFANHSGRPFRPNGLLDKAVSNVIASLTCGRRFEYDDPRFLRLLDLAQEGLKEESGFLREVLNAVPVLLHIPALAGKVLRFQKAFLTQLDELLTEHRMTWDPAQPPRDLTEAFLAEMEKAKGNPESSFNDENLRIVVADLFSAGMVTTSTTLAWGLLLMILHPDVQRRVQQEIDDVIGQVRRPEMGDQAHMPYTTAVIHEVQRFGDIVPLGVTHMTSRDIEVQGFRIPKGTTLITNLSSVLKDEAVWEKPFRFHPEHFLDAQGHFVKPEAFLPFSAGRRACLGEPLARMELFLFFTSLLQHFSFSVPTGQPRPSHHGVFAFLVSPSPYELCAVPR
Sequence of Cytochrome P450 2C19 (Homo sapiens) (P33261 whole entry, looked up): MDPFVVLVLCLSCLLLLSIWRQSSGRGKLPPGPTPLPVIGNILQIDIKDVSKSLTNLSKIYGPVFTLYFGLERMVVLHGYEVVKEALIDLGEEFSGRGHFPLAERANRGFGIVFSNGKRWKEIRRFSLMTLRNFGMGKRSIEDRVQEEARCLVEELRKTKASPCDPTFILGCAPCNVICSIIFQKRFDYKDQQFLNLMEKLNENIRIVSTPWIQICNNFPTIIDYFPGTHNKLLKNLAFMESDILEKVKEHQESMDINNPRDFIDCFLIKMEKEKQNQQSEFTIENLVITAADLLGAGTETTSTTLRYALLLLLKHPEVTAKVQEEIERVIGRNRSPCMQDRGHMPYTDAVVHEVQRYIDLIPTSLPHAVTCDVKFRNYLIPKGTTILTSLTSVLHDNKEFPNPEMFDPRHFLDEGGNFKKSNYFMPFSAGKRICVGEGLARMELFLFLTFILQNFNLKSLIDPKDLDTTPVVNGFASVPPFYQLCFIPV
Sequence of Thyrotropin-releasing hormone receptor (Homo sapiens) (P34981 whole entry, looked up): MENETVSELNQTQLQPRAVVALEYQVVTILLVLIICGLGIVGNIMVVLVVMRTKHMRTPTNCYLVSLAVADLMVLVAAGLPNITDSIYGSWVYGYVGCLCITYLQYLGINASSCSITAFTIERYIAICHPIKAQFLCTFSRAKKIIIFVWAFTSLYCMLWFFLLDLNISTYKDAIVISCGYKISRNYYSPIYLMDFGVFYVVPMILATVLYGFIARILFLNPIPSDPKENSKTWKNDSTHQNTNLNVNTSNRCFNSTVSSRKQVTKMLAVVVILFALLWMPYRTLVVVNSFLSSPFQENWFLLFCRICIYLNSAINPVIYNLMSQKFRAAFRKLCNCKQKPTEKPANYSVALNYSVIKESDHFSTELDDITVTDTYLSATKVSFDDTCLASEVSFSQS
Sequence of Nuclear receptor subfamily 1 group I member 2 (Rattus norvegicus) (Q9R1A7 whole entry, looked up): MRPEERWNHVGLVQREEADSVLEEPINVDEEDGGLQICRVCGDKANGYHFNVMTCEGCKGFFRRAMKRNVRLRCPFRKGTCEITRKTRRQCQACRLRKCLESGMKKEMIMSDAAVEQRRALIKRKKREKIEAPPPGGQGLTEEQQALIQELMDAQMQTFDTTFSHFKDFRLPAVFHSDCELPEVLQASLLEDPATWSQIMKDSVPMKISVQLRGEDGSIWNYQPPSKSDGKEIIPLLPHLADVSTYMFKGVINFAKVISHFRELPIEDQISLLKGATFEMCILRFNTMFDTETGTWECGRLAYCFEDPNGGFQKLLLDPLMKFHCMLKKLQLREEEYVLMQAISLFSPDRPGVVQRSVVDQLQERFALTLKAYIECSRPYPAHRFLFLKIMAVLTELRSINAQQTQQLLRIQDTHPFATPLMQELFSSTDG

Regarding `CCCC/C=C\CCCCCCCCCC=O`, the Potency entry in [1], in test [2], in [7], in [8] and in [10] was “inactive” in each case. In addition, the compound was called inactive in test [3], in test [4], in test [5], in test [6] and in [9].

With `c1ccc2c(c1)ccc1c3ccccc3ccc21`, the Potency entry in test [1], in test [2], in test [7], in [8], in test [11] and in [10] was “inactive” throughout. Also, the Potency result in test [12], in test [13] and in test [14] was “inactive” throughout. Besides, the compound was classed as inactive in [3], in [4] and in test [9].

With `COc1cc(N)ccc1C`, the Potency result in test [15], in [1], in test [7], in test [11] and in [10] was “inactive” in each case. The call in [3], in test [4], in test [5] and in test [9] was inactive. Moreover, the Potency in test [14] is 1.98 µM (active).

For the compound `CCCC(=O)C(C)=O`, the Potency result in [1], in test [2], in [7], in test [11], in [10] and in test [12] was “inactive” throughout. For the same compound, the outcome in [3], in test [4], in test [5] and in test [9] was inactive.

Consider `Brc1ccc(-c2ccccc2)cc1`, for which the Potency result in [15], in test [1], in test [2], in test [7], in [8] and in test [11] was “inactive” throughout. For the same compound, the Potency entry in test [10] and in [14] was “inactive” throughout. Moreover, the result in [3], in test [4], in test [5] and in test [9] was inactive.

On to `O=C(Nc1ccc(Cl)c(Cl)c1)C1CC1`, for which the Potency result in [15], in [1], in test [7], in test [8], in [10] and in test [18] was “inactive” each time. Further, the compound was called inactive in [3], in [4], in [5], in test [16], in test [6] and in test [9]. The Potency in [12] was 29.8 µM (active); in [14], 11 µM (active). Also, the max activation in [17] is -0.7%.

For `CN1C(C)(C)CCCC1(C)C`, the Potency entry in [15], in [2], in test [7], in test [8], in [11] and in test [10] was “inactive” in each case. Further, the Potency result in test [12] and in [14] was “inactive” throughout. Besides, the outcome in test [3], in test [4], in test [5], in test [16], in test [6] and in test [9] was inactive. Besides, in test [13], the Potency is 2.45 µM (active).

Turning to `CC(C)C(=O)OCCc1ccccc1`, the Potency entry in test [1], in test [2], in [7], in test [8], in test [10] and in [12] was “inactive” in each case. Also, the Potency result in test [13] and in test [14] was “inactive” throughout. The compound was called inactive in test [3], in test [4], in test [5], in test [16], in [6] and in test [9].

Turning to `O=C1c2cccc3c2[C@H](CCC3)CN1[C@@H]1CN2CCC1CC2`, the Potency result in test [15], in test [10], in [12], in [19] and in test [14] was “inactive” throughout. The Potency in [2] is 26.6 µM (active). Further, the result in test [3], in test [4], in test [5], in test [16], in test [6] and in [9] was inactive. The max activation in [17] is -9.35%.
